Reference: the GenesisPotency data set
The whole screen tested about 370,000 compounds, of which about 1,100 (0.3%) were called active. Inconclusive results (about 1%) are left out. The call rests on the fitted dose curve; in most records, active means well fitted activation curve with a large enough effect; inconclusive means small, poorly fitted or top-dose-only effect; inactive means flat fitted curve, though single readings scatter. The full list was thinned out, with actives kept by preference.

molecular target: T1, Relaxin receptor 1, Homo sapiens (UniProt Q9HBX9); test: qHTS Assay for Agonists of the Relaxin Receptor RXFP1
T1 sequence (whole entry): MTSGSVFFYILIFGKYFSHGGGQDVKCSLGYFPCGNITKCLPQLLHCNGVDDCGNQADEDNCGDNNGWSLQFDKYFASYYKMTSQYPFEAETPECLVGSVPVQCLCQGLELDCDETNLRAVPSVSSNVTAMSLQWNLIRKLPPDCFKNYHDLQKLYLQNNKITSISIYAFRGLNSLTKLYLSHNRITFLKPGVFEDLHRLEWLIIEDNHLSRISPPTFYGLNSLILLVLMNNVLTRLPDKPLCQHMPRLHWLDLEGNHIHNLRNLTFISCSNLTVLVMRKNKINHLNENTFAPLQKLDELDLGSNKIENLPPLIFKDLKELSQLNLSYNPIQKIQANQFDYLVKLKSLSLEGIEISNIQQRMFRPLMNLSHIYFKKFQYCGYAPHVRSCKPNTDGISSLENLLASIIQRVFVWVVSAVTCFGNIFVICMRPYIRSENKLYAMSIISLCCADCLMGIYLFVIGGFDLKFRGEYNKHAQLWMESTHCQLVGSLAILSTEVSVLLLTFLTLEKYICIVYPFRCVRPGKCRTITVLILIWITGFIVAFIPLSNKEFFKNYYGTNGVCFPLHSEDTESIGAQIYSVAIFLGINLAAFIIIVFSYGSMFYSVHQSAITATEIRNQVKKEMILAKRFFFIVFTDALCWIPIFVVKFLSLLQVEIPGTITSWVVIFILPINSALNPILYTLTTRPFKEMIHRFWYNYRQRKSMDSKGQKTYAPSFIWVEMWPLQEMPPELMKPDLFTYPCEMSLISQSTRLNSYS

Row | SMILES | outcome
1 | CCCC[N+](CCCC)(CCCC)CCCC.Nc1ncnc2c1ncn2[C@@H]1O[C@H](COS(=O)(=O)[O-])[C@@H](O)[C@H]1O | active
